# In PubChem BioAssay (EPA / NIEHS):
# Records with an inconclusive call do not appear. Activity calls are given as the source filed them. How the source made its calls, unless noted: active means hit-call score of the fitted dose curve at least 0.9, where 1 is the maximum; inconclusive means response in the unintended direction; inactive means score below 0.9.
# What was measured:
# [1] = ATG_M_19_TRANS: Attagene TRANS-FACTORIAL HepG2 Assay for M19 Transcription Factor (Internal Marker) (AID 2282974); conditions: HepG2 Attagene TRANS-FACTORIAL M19 internal marker reporter
# Summary of the method: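 Fluorescence of 6-FAM-labelled reporter cDNA fragments, separated by capillary electrophoresis, served as the readout. These derived from HepG2 cells carrying transfected GAL4-UAS reporter units after 24 h dosing, with DMSO as negative control.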
# [2] = target: Oxysterols receptor LXR-alpha (Homo sapiens) (UniProt Q13133); assay: ATG_LXRa_TRANS: Attagene TRANS-FACTORIAL HepG2 Assay for human Liver X Receptor alpha (LXRa) (AID 2282980); conditions: HepG2 Attagene TRANS reporter, LXRa transactivation
# Oxysterols receptor LXR-alpha (Homo sapiens), sequence (Q13133 whole entry, looked up, the tested form may be a part): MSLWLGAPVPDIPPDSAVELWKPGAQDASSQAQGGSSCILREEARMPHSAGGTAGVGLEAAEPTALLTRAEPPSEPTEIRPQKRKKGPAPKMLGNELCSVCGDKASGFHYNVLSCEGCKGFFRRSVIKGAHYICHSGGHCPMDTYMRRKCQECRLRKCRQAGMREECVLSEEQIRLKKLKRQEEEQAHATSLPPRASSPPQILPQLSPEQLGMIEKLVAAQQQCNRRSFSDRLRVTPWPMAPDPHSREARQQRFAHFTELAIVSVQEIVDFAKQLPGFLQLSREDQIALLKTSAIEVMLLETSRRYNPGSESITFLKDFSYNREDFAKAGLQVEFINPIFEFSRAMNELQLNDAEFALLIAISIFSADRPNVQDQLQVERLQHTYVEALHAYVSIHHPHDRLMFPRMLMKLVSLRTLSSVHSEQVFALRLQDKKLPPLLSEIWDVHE
# Summary of the method: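 Chemical-induced reporter mRNA measured by RT-PCR with fluorescent labelling and capillary electrophoresis after 24 h dosing of transiently transfected HepG2 cells expressing exogenous NR-Gal4 chimeras; increases scored against DMSO baseline.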
# [3] = target: Nuclear receptor subfamily 4 group A member 2 (Homo sapiens) (UniProt P43354); assay: ATG_NURR1_TRANS: Attagene TRANS-FACTORIAL HepG2 Assay for human Nuclear Receptor Related Protein 1 (NURR1) (AID 2282985); conditions: HepG2 Attagene TRANS reporter, mRNA readout
# Nuclear receptor subfamily 4 group A member 2 (Homo sapiens), sequence (P43354 whole entry, looked up, the tested form may be a part): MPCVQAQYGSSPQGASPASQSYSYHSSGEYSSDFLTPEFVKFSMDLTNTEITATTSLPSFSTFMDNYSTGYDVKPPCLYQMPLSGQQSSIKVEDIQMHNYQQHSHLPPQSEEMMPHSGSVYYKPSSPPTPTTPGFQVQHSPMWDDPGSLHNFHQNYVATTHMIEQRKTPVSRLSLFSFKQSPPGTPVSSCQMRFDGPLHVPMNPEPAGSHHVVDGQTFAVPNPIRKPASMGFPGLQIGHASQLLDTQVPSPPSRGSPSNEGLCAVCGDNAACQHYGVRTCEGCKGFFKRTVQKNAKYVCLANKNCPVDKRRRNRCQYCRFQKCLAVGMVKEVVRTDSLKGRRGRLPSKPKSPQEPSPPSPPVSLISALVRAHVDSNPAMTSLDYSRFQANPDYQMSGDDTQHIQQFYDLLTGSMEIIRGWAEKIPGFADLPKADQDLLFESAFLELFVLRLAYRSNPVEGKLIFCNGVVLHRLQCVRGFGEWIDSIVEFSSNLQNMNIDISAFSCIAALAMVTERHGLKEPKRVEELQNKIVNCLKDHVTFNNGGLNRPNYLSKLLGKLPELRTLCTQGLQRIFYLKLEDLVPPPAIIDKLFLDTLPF
# Summary of the method: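 HepG2 cells transiently transfected with GAL4-UAS reporter units and chimeric NR-Gal4 constructs; chemical exposure 24 h. Reporter mRNA quantified by RT-PCR, fluorescent labelling and capillary electrophoresis; gain of signal fitted relative to DMSO baseline.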
# [4] = target: human Peroxisome Proliferator-activated Receptor alpha (PPARa), PPARA (gene 5465) (UniProt Q07869); assay: ATG_PPARa_TRANS: Attagene TRANS-FACTORIAL HepG2 Assay for human Peroxisome Proliferator-activated Receptor alpha (PPARa) (AID 2283001)
# human Peroxisome Proliferator-activated Receptor alpha (PPARa), PPARA (gene 5465), sequence (Q07869 whole entry, looked up, the tested form may be a part): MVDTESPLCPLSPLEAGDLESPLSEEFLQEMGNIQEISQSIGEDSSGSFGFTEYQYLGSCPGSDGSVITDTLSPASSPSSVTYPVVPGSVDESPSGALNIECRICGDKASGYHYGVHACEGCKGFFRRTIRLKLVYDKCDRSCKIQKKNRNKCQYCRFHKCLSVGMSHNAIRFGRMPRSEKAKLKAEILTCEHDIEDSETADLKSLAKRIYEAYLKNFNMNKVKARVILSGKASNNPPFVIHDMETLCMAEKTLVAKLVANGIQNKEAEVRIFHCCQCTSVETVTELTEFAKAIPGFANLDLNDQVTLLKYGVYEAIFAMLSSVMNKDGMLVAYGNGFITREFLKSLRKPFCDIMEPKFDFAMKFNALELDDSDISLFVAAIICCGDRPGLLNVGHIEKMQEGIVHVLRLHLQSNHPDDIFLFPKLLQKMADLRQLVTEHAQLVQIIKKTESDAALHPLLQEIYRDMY
# Summary of the method: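 HepG2 cells transiently transfected with multiplexed GAL4-UAS reporter units and chimeric NR-Gal4 constructs were dosed for 24 h. Reporter mRNA was measured by RT-PCR with fluorescent labelling and capillary electrophoresis; gain of signal fitted against DMSO.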
# [5] = target: human Peroxisome Proliferator-activated Receptor delta (PPARd), PPARD (gene 5467) (UniProt Q03181); assay: ATG_PPARd_TRANS: Attagene TRANS-FACTORIAL HepG2 Assay for human Peroxisome Proliferator-activated Receptor delta (PPARd) (AID 2283002)
# human Peroxisome Proliferator-activated Receptor delta (PPARd), PPARD (gene 5467), sequence (Q03181 whole entry, looked up, the tested form may be a part): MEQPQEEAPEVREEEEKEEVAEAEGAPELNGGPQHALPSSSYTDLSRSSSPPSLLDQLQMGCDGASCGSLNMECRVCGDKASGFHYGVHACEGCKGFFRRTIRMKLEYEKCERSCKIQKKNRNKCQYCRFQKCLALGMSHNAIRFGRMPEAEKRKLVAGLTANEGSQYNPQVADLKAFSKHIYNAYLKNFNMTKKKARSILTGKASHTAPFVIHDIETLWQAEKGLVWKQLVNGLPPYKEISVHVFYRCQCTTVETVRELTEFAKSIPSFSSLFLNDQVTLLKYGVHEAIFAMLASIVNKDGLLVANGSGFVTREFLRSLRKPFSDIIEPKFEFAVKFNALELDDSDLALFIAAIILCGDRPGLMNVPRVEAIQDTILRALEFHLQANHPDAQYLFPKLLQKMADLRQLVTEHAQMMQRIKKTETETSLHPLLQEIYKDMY
# Summary of the method: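 Multiplexed trans-activation format: HepG2 liver cells expressing exogenous NR-Gal4 chimeras and GAL4-UAS reporters were exposed for 24 h. Reporter mRNA was detected by RT-PCR with capillary electrophoresis fluorescence; activity fitted as gain of signal relative to DMSO.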
# [6] = target: human RAR-related Orphan Receptor gamma (RORg), RORC (gene 6097) (UniProt P51449); assay: ATG_RORg_TRANS: Attagene TRANS-FACTORIAL HepG2 Assay for human RAR-related Orphan Receptor gamma (RORg) (AID 2283011);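 on AC50: potency for induction of reporter transcripts above DMSO so activators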
# human RAR-related Orphan Receptor gamma (RORg), RORC (gene 6097), sequence (P51449 whole entry, looked up, the tested form may be a part): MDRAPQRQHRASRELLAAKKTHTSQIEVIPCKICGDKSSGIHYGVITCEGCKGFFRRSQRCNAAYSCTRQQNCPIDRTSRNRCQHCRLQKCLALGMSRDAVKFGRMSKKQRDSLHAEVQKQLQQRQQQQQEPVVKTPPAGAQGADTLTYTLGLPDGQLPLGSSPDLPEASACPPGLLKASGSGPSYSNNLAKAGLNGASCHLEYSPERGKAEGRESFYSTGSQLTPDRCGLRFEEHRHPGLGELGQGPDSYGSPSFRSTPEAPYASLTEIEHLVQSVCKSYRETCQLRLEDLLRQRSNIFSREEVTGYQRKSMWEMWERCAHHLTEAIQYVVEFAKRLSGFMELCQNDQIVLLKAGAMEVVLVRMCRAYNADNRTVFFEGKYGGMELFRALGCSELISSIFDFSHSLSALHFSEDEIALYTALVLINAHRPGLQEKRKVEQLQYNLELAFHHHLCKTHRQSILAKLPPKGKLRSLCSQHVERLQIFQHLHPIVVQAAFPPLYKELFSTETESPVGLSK
# Summary of the method: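 Reporter transcripts from a transfected RORg-GAL4 chimera in HepG2 cells were quantified 24 h after dosing by RT-PCR, 6-FAM labelling, HpaI digestion and capillary electrophoresis; increases over DMSO baseline were fitted.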
# [7] = TOX21_p53_BLA_p2_viability: Viability Assessment in the Tox21 HCT-116 p53 Agonism Beta-lactamase Assay, Phase 2 (AID 2283591);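 further: compound exposure lasted 16 h at 37 °C; actives lower the ATP signal meaning cytotoxicity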
# Summary of the method: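 HCT-116 p53-bla cells (4000/well) rested 5 h at 37C, then received compounds in DMSO (217-fold dilution) for 16 h at 37C, 5% CO2. After the CCF4 read, CellTiter-Glo was added; ATP luminescence was read after 30 min at room temperature.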
# [8] = target: Cellular tumor antigen p53 (Homo sapiens) (UniProt P04637); assay: TOX21_p53_BLA_p2_ratio: Tox21 HCT-116 p53 Agonism Beta-lactamase Assay, Ratio, Phase 2 (AID 2283592)
# Cellular tumor antigen p53 (Homo sapiens), sequence (P04637 whole entry, looked up): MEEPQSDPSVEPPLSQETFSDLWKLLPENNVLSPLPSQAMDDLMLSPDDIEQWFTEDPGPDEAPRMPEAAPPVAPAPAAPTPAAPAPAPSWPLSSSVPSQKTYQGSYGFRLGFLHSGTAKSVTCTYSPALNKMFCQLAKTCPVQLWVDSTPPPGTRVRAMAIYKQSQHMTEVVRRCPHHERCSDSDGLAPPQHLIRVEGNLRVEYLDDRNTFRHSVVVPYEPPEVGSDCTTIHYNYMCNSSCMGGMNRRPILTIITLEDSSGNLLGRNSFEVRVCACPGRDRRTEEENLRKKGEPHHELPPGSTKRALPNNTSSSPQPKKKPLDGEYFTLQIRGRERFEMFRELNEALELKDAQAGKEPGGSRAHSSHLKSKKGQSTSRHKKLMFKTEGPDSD
# Summary of the method: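 Gain-of-signal p53 agonism was scored from the beta-lactamase FRET ratio (460/530 nm, 405 nm excitation) in HCT116 cells treated 16 h at 37C, 5% CO2, with DMSO serving as negative control and baseline.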
# [9] = TOX21_p53_BLA_p3_viability: Viability Assessment in the Tox21 HCT-116 p53 Agonism Beta-lactamase Assay, Phase 3 (AID 2283593);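 further: cells exposed to compound for 16 h before reading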
# Summary of the method: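 HCT-116 cells (4000/well) rested 5 h at 37C, then got DMSO compounds by pin tool (217-fold dilution) for 16 h at 37C, 5% CO2. After the bla read, CellTiter-Glo was added and luminescence read at 30 min, room temperature.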
# [10] = TOX21_p53_BLA_p4_viability: Viability Assessment in the Tox21 HCT-116 p53 Agonism Beta-lactamase Assay, Phase 4 (AID 2283597);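 further: hits lower the luminescence signal meaning cytotoxicity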
# Summary of the method: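 Following a 16 h exposure at 37C, the treated HCT116 wells were first read for the FRET ratio. They were then lysed with CellTiter-Glo, and ATP luminescence was recorded after 30 min at room temperature.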
# [11] = TOX21_p53_BLA_p5_viability: Viability Assessment in the Tox21 HCT-116 p53 Agonism Beta-lactamase Assay, Phase 5 (AID 2283600)
# Summary of the method: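 After the 460/530 nm beta-lactamase measurement, the wells received an ATP-detection luciferase reagent; signal was read 30 min later at RT. Compound treatment lasted 16 h on cells pre-incubated 5 h post-seeding.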
# [12] = ACEA_ER_AUC_viability: ACEA Biosciences xCELLigence Real-Time Cell Analysis on Estrogen Receptor Agonism for Viability (AID 2283782);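 further: continuous compound exposure with impedance area under curve over 80 h; hit means loss of impedance signal meaning reduced cell growth or viability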
# Summary of the method: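 T-47D human breast cells in phenol red-free RPMI1640 with 10% charcoal-stripped FBS were dosed with an 8-point 1:4 dilution series from 100 uM top final concentration, in duplicate. Impedance-based growth was followed for 80 h; AUC analysed versus DMSO.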
# [13] = target: Nuclear receptor subfamily 1 group I member 3 (Homo sapiens) (UniProt Q14994); assay: ATG_CAR_TRANS: Attagene TRANS-FACTORIAL HepG2 Assay for human Constitutive Androstane Receptor (CAR) (AID 2282969); conditions: HepG2 Attagene TRANS-FACTORIAL CAR reporter;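 further: activators raise reporter mRNA above DMSO so AC50 marks induction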
# Nuclear receptor subfamily 1 group I member 3 (Homo sapiens), sequence (Q14994 whole entry, looked up, the tested form may be a part): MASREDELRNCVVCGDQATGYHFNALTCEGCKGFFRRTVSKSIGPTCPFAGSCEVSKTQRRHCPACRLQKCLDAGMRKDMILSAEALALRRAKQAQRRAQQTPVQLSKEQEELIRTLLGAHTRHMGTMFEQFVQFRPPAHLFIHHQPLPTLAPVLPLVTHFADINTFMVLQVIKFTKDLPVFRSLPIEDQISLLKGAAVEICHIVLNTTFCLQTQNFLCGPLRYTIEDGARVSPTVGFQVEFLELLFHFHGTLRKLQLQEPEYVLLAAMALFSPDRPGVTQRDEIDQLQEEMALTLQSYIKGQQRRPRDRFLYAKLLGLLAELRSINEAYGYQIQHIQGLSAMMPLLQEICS
# Summary of the method: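 HepG2 cells transiently transfected with multiplexed GAL4-UAS reporter units expressing chimeric NR-Gal4 proteins; compound exposure 24 h. Reporter mRNA measured by RT-PCR, 6-FAM labelling, HpaI digestion and capillary electrophoresis; gain-of-signal fitted against DMSO baseline.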
# [14] = ATG_GAL4_TRANS: Attagene TRANS-FACTORIAL HepG2 Assay for GAL4 (Internal Marker) (AID 2282976); conditions: HepG2 Attagene TRANS GAL4 internal marker reporter
# Summary of the method: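 In transfected human HepG2 liver cells dosed 24 h, GAL4 reporter mRNA serves as a baseline marker. Detection by RT-PCR with fluorescent capillary electrophoresis, activity fitted upward relative to DMSO.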
# [15] = target: Peroxisome proliferator-activated receptor gamma (Homo sapiens) (UniProt P37231); assay: OT_PPARg_PPARgSRC1_0480: Odyssey Thera (OT) 8-hour Protein-Complementation Assay for Peroxisome Proliferator-activated Receptor Gamma / SRC-1 Co-activator (AID 2283387);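 further: nuclear to cytoplasmic split Venus YFP fluorescence ratio reporting PPARg SRC-1 interaction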
# Peroxisome proliferator-activated receptor gamma (Homo sapiens), sequence (P37231 whole entry, looked up, the tested form may be a part): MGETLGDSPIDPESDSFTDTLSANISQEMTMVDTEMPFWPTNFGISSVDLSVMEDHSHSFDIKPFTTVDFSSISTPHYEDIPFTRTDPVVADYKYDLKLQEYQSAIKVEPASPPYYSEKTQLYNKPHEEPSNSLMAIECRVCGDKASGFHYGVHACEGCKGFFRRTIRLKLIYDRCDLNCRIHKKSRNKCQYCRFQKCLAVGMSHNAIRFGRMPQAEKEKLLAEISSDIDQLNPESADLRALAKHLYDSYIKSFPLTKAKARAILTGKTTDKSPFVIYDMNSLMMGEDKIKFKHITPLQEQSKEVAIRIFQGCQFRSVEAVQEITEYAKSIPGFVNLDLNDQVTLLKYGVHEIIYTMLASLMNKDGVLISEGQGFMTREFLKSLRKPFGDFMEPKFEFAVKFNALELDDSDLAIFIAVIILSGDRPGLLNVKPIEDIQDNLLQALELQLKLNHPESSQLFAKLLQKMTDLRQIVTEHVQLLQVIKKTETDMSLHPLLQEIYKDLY
# Summary of the method: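 Split-YFP (IFP1/IFP2) PPARg/SRC-1 reporter, HEK293T, 37 °C, 5% CO2; 8 h compound; formaldehyde fix + Draq5; high-content imaging, N/C ratio, ≥350 cells/image, positive direction vs DMSO.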
# [16] = target: Peroxisome proliferator-activated receptor gamma (Homo sapiens) (UniProt P37231); assay: OT_PPARg_PPARgSRC1_1440: Odyssey Thera (OT) 24-hour Protein-Complementation Assay for Peroxisome Proliferator-activated Receptor Gamma/ SRC-1 Co-activator (AID 2283388);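 further: nuclear to cytoplasmic ratio of reconstituted Venus YFP fluorescence in fixed imaged cells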
# Summary of the method: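 Readout is the 488 nm N/C fluorescence ratio from fixed, Draq5-stained HEK293T cells after 24 h compound exposure. Cells carried transiently transfected PPARg and SRC-1 fused to Venus fragments, transfected 48 h before treatment.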
# [17] = target: Oxysterols receptor LXR-beta (Homo sapiens) (UniProt P55055); assay: ATG_LXRb_TRANS: Attagene TRANS-FACTORIAL HepG2 Assay for human Liver X Receptor beta (LXRb) (AID 2282981); conditions: HepG2 Attagene TRANS GAL4-LXRb reporter, mRNA
# Oxysterols receptor LXR-beta (Homo sapiens), sequence (P55055 whole entry, looked up, the tested form may be a part): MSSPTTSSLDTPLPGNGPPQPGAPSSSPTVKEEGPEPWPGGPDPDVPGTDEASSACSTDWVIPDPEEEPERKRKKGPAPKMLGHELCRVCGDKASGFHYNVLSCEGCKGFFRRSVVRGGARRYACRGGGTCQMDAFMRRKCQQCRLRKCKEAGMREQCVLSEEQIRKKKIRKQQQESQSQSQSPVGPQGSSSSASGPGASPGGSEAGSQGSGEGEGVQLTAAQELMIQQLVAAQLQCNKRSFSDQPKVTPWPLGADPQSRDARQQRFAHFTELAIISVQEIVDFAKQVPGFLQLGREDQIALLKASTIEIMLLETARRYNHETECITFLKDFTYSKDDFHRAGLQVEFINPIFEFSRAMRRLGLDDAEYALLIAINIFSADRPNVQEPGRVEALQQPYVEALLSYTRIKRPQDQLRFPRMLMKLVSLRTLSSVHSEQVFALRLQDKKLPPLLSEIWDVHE
# Summary of the method: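 HepG2 cells transiently transfected with multiple reporter transcription units carrying chimeric NR-Gal4 proteins acting on GAL4-UAS reporters; compound exposure 24 h. Reporter mRNA quantified by RT-PCR, 6-FAM labelling, HpaI digestion and capillary electrophoresis; gain of signal versus DMSO.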
# [18] = target: human Thyroid Receptor alpha (THRa1), THRA (gene 7067) (UniProt P10827); assay: ATG_THRa1_TRANS: Attagene TRANS-FACTORIAL HepG2 Assay for human Thyroid Receptor alpha (THRa1) (AID 2283014)
# human Thyroid Receptor alpha (THRa1), THRA (gene 7067), sequence (P10827 whole entry, looked up, the tested form may be a part): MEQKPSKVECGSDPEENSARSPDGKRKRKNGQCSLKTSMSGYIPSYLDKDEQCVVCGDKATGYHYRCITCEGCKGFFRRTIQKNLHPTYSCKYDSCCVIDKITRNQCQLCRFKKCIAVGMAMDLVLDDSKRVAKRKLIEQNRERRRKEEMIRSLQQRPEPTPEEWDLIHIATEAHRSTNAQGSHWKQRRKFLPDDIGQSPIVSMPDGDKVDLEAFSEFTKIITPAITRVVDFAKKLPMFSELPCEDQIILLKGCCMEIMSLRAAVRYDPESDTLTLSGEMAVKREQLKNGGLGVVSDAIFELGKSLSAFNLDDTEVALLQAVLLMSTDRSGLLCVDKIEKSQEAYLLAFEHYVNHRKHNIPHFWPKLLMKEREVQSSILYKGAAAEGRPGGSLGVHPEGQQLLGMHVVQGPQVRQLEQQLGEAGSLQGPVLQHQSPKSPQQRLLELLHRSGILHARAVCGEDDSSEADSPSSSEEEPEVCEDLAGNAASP
# Summary of the method: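 Transcripts from GAL4-UAS-driven reporters, measured after 24 h compound exposure by RT-PCR plus capillary electrophoresis of 6-FAM-labeled fragments, were fitted for gain of signal relative to DMSO. Cells: transiently transfected HepG2 expressing NR-Gal4 chimeras.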
# [19] = target: Bile acid receptor (Homo sapiens) (UniProt Q96RI1); assay: ATG_IR1_CIS: Attagene CIS-FACTORIAL HepG2 Assay for human Nuclear Receptor Subfamily 1 Group H Member 4 (NR1H4), IR1 submotif (AID 2282946; active means hit-call score of the fitted dose curve at least 0.9, where 1 is the maximum; inactive means score below 0.9); conditions: IR1 reporter transcription, actives raise or lower the signal
# Summary of the method: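 Transient MRTU transfection, HepG2; 24 h dosing; RNA → RT-PCR → 6-FAM primer extension → HpaI digest → capillary electrophoresis fluorescence. Gain/loss of signal fitted relative to DMSO.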
# [20] = target: human Vitamin D Receptor (VDR), VDR (gene 7421) (UniProt P11473); assay: ATG_VDR_TRANS: Attagene TRANS-FACTORIAL HepG2 Assay for human Vitamin D Receptor (VDR) (AID 2283022)
# Summary of the method: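 Transactivation by an exogenous VDR-Gal4 chimera in transiently transfected HepG2 cells was measured as reporter transcript level 24 hours after chemical treatment. RT-PCR products were analysed by capillary electrophoresis and fitted in the positive direction relative to DMSO.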
smiles,measurement,setting,value
CC(C)(C)C(=O)CCl,outcome,[1],inactive
same,outcome,[2],inactive
same,AC50,[3],135 µM (active)
same,outcome,[4],inactive
same,outcome,[5],inactive
same,AC50,[6],134 µM (active)
same,outcome,[7],inactive
same,outcome,[8],inactive
same,outcome,[9],inactive
same,outcome,[10],inactive
same,outcome,[11],inactive
same,outcome,[12],inactive
C=CCN(CC=C)C(=O)C(Cl)Cl,outcome,[13],inactive
same,outcome,[1],inactive
same,outcome,[14],inactive
same,outcome,[5],inactive
same,outcome,[15],inactive
same,outcome,[16],inactive
same,outcome,[7],inactive
same,outcome,[8],inactive
same,outcome,[9],inactive
same,outcome,[10],inactive
same,outcome,[11],inactive
same,outcome,[12],inactive
Nc1ccccc1C(=O)OCCc1ccccc1,outcome,[13],inactive
same,outcome,[2],inactive
same,outcome,[17],inactive
same,outcome,[3],inactive
same,outcome,[4],inactive
same,outcome,[6],inactive
same,outcome,[18],inactive
same,outcome,[7],inactive
same,outcome,[8],inactive
same,outcome,[9],inactive
same,outcome,[10],inactive
same,outcome,[11],inactive
[N-]=[N+]=CC(=O)OC[C@H](N)C(=O)O,outcome,[19],inactive
same,outcome,[14],inactive
same,outcome,[2],inactive
same,outcome,[17],inactive
same,outcome,[3],inactive
same,outcome,[4],inactive
same,outcome,[5],inactive
same,outcome,[20],inactive
same,outcome,[7],inactive
same,outcome,[8],inactive
same,outcome,[9],inactive
same,outcome,[11],inactive
CCOP(=O)(OCC)OCC,outcome,[13],inactive
same,outcome,[1],inactive
same,outcome,[2],inactive
same,outcome,[17],inactive
same,outcome,[4],inactive
same,outcome,[5],inactive
same,outcome,[6],inactive
same,outcome,[18],inactive
same,outcome,[20],inactive
same,outcome,[15],inactive
same,outcome,[16],inactive
same,outcome,[7],inactive
same,outcome,[8],inactive
same,outcome,[10],inactive
same,outcome,[11],inactive
same,outcome,[12],inactive
